# Over roughly 8,300 sequences, “log2 fold change of degron read counts, EGFP-low vs EGFP+ sorted cells (limma voom), compound-induced degradation” has its median near -1.1; the highest 2% begin near 3.2. Many of the other results were omitted from the sample, so the highest values are more common in it than they were.
# T1: CRBN, Q96SW2
# T1 chain: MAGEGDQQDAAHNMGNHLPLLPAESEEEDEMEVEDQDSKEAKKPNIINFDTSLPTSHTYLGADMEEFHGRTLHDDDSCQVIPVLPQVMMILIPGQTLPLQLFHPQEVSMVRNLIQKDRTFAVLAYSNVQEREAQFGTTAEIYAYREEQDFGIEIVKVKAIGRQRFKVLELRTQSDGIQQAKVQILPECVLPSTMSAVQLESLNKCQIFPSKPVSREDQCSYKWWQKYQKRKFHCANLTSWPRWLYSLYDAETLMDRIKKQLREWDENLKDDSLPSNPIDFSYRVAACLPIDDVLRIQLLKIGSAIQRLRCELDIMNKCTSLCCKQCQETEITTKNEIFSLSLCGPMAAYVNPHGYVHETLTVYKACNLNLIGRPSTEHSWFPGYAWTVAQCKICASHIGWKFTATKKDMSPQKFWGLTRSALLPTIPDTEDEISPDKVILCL
# Biological target: T1, CRBN, Q96SW2
# Assay: log2 fold change of degron read counts, EGFP-low vs EGFP+ sorted cells (limma voom), compound-induced degradation; higher = more compound-induced degradation of the degron-EGFP fusion; degrons are variants of IKZF1/3 zinc finger 2; compound dose not given here
# Details: Jurkat, 18 h
# [1] = compound: compound 19 (5-tert-butyl-thalidomide)
# [2] = compound: compound 22 (5-morpholino-thalidomide)
# [3] = compound: compound 33 (diphenyl IMiD analogue)
# 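Note: pooled lentiviral library of zinc finger degron-EGFP fusions in mCherry-positive Jurkat cells, FACS-sorted after compound exposure, with degron abundance counted by next-generation sequencing.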
Sequence,log2 fold change of degron read counts [1],log2 fold change of degron read counts [2],log2 fold change of degron read counts [3],log2 fold change of degron read counts (compound: thalidomide)
"LSCEICGFICTQKGNLLRHIKL [46L_47S_49E_50I_52G_53F_54I_55C_67L_, Q9UKT9]",0.617,0.753,0.094,0.23
"LRCNQCGFDCTQKGNLLRHIKL [46L_47R_49N_50Q_52G_53F_54D_55C_67L_, Q9UKT9]",-2.4,-3.02,-2,-2.27
"FICEICGAVFTQKGNLLRHIKL [46F_47I_49E_50I_52G_53A_54V_55F_67L_, Q9UKT9]",-0.571,1.25,2.53,2.12
"FECEQCGAIFTQKGNLLRHIKL [46F_47E_49E_50Q_52G_53A_54I_55F_67L_, Q9UKT9]",-2.86,-2.97,-1.26,-0.499
"LACEICGFECTQKGNLLRHIKL [46L_47A_49E_50I_52G_53F_54E_55C_67L_, Q9UKT9]",0.602,-0.739,-1.36,-0.804
"FICEICGRMFTQKGNLLRHIKL [46F_47I_49E_50I_52G_53R_54M_55F_67L_, Q9UKT9]",-2.48,-1.85,-0.238,-0.738
"FICPICGATFTQKGNLLRHIKL [46F_47I_49P_50I_52G_53A_54T_55F_67L_, Q9UKT9]",-1.06,1.53,1.48,1.86
"FRCPICGATFTQKGNLLRHIKL [46F_47R_49P_50I_52G_53A_54T_55F_67L_, Q9UKT9]",-0.752,-0.483,1.07,1.12
"FMCPICGATFTQKGNLLRHIKL [46F_47M_49P_50I_52G_53A_54T_55F_67L_, Q9UKT9]",-1.31,0.0387,2.08,1.34
"FNCPICGATFTQKGNLLRHIKL [46F_47N_49P_50I_52G_53A_54T_55F_67L_, Q9UKT9]",1.88,0.692,1.59,0.652
"FGCPICGATFTQKGNLLRHIKL [46F_47G_49P_50I_52G_53A_54T_55F_67L_, Q9UKT9]",3.46,2.4,2.17,1.08
"FKCPICGATFTQKGNLLRHIKL [46F_47K_49P_50I_52G_53A_54T_55F_67L_, Q9UKT9]",-1.47,-2.7,-2.3,-1.17
"FFCPICGATFTQKGNLLRHIKL [46F_47F_49P_50I_52G_53A_54T_55F_67L_, Q9UKT9]",2.81,3.61,1.65,1.35
"FVCPICGATFTQKGNLLRHIKL [46F_47V_49P_50I_52G_53A_54T_55F_67L_, Q9UKT9]",-0.613,1.74,1.8,2.23
"FCCPICGATFTQKGNLLRHIKL [46F_47C_49P_50I_52G_53A_54T_55F_67L_, Q9UKT9]",1.51,1.82,2.36,2.09
"FACPICGATFTQKGNLLRHIKL [46F_47A_49P_50I_52G_53A_54T_55F_67L_, Q9UKT9]",3.39,1.82,1.17,0.639
"FSCPICGATFTQKGNLLRHIKL [46F_47S_49P_50I_52G_53A_54T_55F_67L_, Q9UKT9]",2.78,2.14,2.34,1.5
"FQCPICGATFTQKGNLLRHIKL [46F_47Q_49P_50I_52G_53A_54T_55F_67L_, Q9UKT9]",0.717,2.74,2.33,3.56

Sequence,log2 fold change of degron read counts [1],log2 fold change of degron read counts [2],log2 fold change of degron read counts [3],log2 fold change of degron read counts (compound: thalidomide)
"FECPICGRRFTQKGNLLRHIKL [46F_47E_49P_50I_52G_53R_54R_55F_67L_, Q9UKT9]",-0.662,-1.27,0.491,2.58
"FRCPQCGADFTQKGNLLRHIKL [46F_47R_49P_50Q_52G_53A_54D_55F_67L_, Q9UKT9]",-3.08,-3.48,-0.625,-1.35
"LCCNQCGFCCTQKGNLLRHIKL [46L_47C_49N_50Q_52G_53F_54C_55C_67L_, Q9UKT9]",-1.92,-2.67,-1.9,-2
"FDCDICGAFFTQKGNLLRHIKL [46F_47D_49D_50I_52G_53A_54F_55F_67L_, Q9UKT9]",-1.35,-2.45,-1.91,-1.7
"LMCEICGFKCTQKGNLLRHIKL [46L_47M_49E_50I_52G_53F_54K_55C_67L_, Q9UKT9]",0.00993,-0.209,0.918,1.45
"FHCNQCGHMFTQKGNLLRHIKL [46F_47H_49N_50Q_52G_53H_54M_55F_67L_, Q9UKT9]",-2.28,-2.39,-2.58,-2.2
"FLCDICGATFTQKGNLLRHIKL [46F_47L_49D_50I_52G_53A_54T_55F_67L_, Q9UKT9]",-1.67,-1.74,-0.434,-0.565
"FQCDICGATFTQKGNLLRHIKL [46F_47Q_49D_50I_52G_53A_54T_55F_67L_, Q9UKT9]",-0.685,1.86,0.81,3.25
"FGCNICGATFTQKGNLLRHIKL [46F_47G_49N_50I_52G_53A_54T_55F_67L_, Q9UKT9]",0.0778,1.89,1.52,0.109
"FYCNICGATFTQKGNLLRHIKL [46F_47Y_49N_50I_52G_53A_54T_55F_67L_, Q9UKT9]",0.426,2.67,0.933,-0.961
"FTCPICGATFTQKGNLLRHIKL [46F_47T_49P_50I_52G_53A_54T_55F_67L_, Q9UKT9]",0.225,2.5,2.28,2.88
"FWCPICGATFTQKGNLLRHIKL [46F_47W_49P_50I_52G_53A_54T_55F_67L_, Q9UKT9]",2.22,3.57,1.64,0.523
"FCCDICGATFTQKGNLLRHIKL [46F_47C_49D_50I_52G_53A_54T_55F_67L_, Q9UKT9]",0.685,1.05,1.24,0.177
"FDCPICGATFTQKGNLLRHIKL [46F_47D_49P_50I_52G_53A_54T_55F_67L_, Q9UKT9]",1.59,0.119,1.11,1.68
"FQCNICGATFTQKGNLLRHIKL [46F_47Q_49N_50I_52G_53A_54T_55F_67L_, Q9UKT9]",-0.501,1.47,1.42,3.87
"FYCPICGATFTQKGNLLRHIKL [46F_47Y_49P_50I_52G_53A_54T_55F_67L_, Q9UKT9]",3.2,3.57,2.42,1.16
"FLCPICGATFTQKGNLLRHIKL [46F_47L_49P_50I_52G_53A_54T_55F_67L_, Q9UKT9]",-1.02,-0.515,1.48,1.68
"FECPICGATFTQKGNLLRHIKL [46F_47E_49P_50I_52G_53A_54T_55F_67L_, Q9UKT9]",0.0819,-0.536,1.91,2.9

# — the supplement of paper PMC12645437, “Orthogonal IMiD-Degron Pairs Induce Selective Protein Degradation in Cells” (ACS Chemical Biology, 2025)
